About 37,000 (12%) of roughly 300,000 compounds were called active. Rule as the data show it: active = max response mostly above about 13% (no sharp cut-off); inactive = mostly below about 14%. Shown is part of a subset that was picked to be rich in actives.
Assay: Cycloheximide Counterscreen for Small Molecule Inhibitors of Shiga Toxin; also: read at 38.3 µM for the half of the compounds with a filed dose; 0% is about no effect
Details: cell reporter, cycloheximide protein synthesis inhibition counterscreen; stronger effect = higher value

| SMILES | max response |
| --- | --- |
| N#C/C(C(=S)Nc1ccccc1)=C1/NN=C(N2CCOCC2)N1c1ccccc1 | 0.28% (inactive) |
| CCOC(=O)C1=C(C)NC2=C(C(=O)CC(C)(C)C2)C1c1ccsc1 (centres undefined) | 8.09% (inactive) |
| Cc1ccc(-c2nc(COC(=O)c3c(C)noc3C)cs2)cc1 | 73.1% (active) |
| CC(C)C(=O)N1CCC2(CC1)Oc1ccc(F)cc1C(=O)C21CC(c2ccccc2)=NO1 (centres undefined) | -2.77% (inactive) |
| Fc1ccccc1COc1ccccc1CNCc1ccncc1 | -2.19% (inactive) |
| O=C(N/N=C/c1ccc([N+](=O)[O-])o1)c1cn(-c2ccccc2)nc1-c1ccc(F)cc1 | 10.8% (inactive) |
| COc1ccc(N2CCN(C(=O)CSc3ncnc4c3cnn4-c3ccc(OC)cc3)CC2)cc1 | -1.01% (inactive) |
| O=C(C1CCC1)N1CCN(c2ccccc2)CC1 | -0.903% (inactive) |
| CC(=O)c1ccc(N2Cc3ccccc3C2)cc1 | 29.2% (active) |
| O=C(COC(=O)c1cc(=O)[nH]c2ccccc12)Nc1nc(-c2cccc(Br)c2)cs1 | 0.762% (inactive) |
| CCCc1nn2c(=O)cc(CSCC(=O)Nc3cccc(C)c3)nc2s1 | -2.96% (inactive) |
| Cc1cc(C)c2nc(N3CCC(C(=O)NCCN4CCOCC4)CC3)sc2c1 | -2.32% (inactive) |
| COc1ccc(C23NCCN2C(=O)c2ccccc23)cc1 (centres undefined) | -7.41% (inactive) |
| CCOC(=O)CSc1nc(C)c(Oc2ccc(Cl)cc2Cl)c(=O)[nH]1 | -0.833% (inactive) |
| CCn1c(SCC(=O)N/N=C/c2ccncc2)nc2ccccc21 | -1.38% (inactive) |
| O=C(O)CCc1cccnc1 | 2.51% (inactive) |
| COc1ccc(CN2C3CCCC2CC(NC(=O)c2cccc(F)c2)C3)cc1 (centres undefined) | -1.01% (inactive) |
| CCS(=O)(=O)C1=NSC2=NC(=O)/C(=C\c3cc(C)n(-c4cccc(OC)c4)c3C)C(=N)N21 | 3.96% (inactive) |
| O=C(O)C1CC=CCC1C(=O)Nc1ccccc1C(=O)N1CCN(c2ccccc2)CC1 (centres undefined) | -3.82% (inactive) |
| O=C(CSc1nnnn1-c1ccc(O)cc1)c1ccc(F)cc1 | 23.5% (active) |
| CCc1ccc(N2CC(C(=O)N3CCCCCC3)CC2=O)cc1 (centres undefined) | 15.1% (inactive) |
| C/C(=N/NS(=O)(=O)c1ccccc1)c1ccc(NC(=O)C(F)(F)F)cc1 | 1.13% (inactive) |
| Cc1cc(C(=O)CSc2nc(N)cc(=O)[nH]2)c(C)n1-c1cccc(F)c1 | 7.82% (inactive) |
| Cc1cccc(NC(=O)CCn2c(=O)oc3ccccc32)c1 | -4.29% (inactive) |
